# Measurements reported in PubChem BioAssay.
# The source made the active and inactive calls.
# Legend:
# [1] = compound effects on differentiated 3T3-L1 adipocyte viability – cell-based, 3T3-L1 adipocytes, calcein-AM fluorescence, 48 h, basal, profiling panel (AID 1163); details: 3T3-L1 adipocytes viability, higher = more signal
# [2] = compound effects on hepatocellular carcinoma cell viability – HepG2, calcein-AM fluorescence, 48 h, basal, profiling panel (AID 1164); details: higher = more signal
# [3] = compound effects on multiple myeloma cell viability – MM1S, calcein-AM fluorescence, 48 h, basal, profiling panel (AID 1165); details: higher = more signal;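 note: viability of MM1S multiple myeloma cells under basal unstimulated conditions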
# [4] = calcein-AM signal in unstimulated myeloma cells – cell-based, calcein-AM fluorescence, 48 h, PK04 Diversity Set, profiling panel (AID 1166); details: RPMI8226 myeloma viability, higher = more signal;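 note: cells grown under basal conditions without added stimulus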
# [5] = JC-1 mitochondrial signal, unstimulated HepG2 cells – cell-based, JC-1 fluorescence, 24 h, 100 nL compound, profiling panel (AID 1167); details: HepG2 mitochondrial potential, higher = more signal
# [6] = JC-1 mitochondrial signal, unstimulated adipocytes – cell-based, JC-1 fluorescence, 3T3-L1 adipocytes, 24 h, 100 nL compound, profiling panel (AID 1168); details: JC-1 mitochondrial fluorescence, higher = more signal, called active from +8 up or from −8 down
# [7] = JC-1 mitochondrial signal, unstimulated myeloma cells – cell-based, JC-1 fluorescence, RPMI8226, 24 h, 100 nL compound, profiling panel (AID 1169); details: JC-1 mitochondrial potential fluorescence, higher = more signal
# [8] = JC-1 mitochondrial signal, unstimulated MM1S myeloma – cell-based, JC-1 fluorescence, 24 h, 100 nL compound, profiling panel (AID 1170); details: MM1S mitochondrial potential, higher = more signal
# [9] = resazurin metabolic signal in A549 cells – cell-based, resazurin fluorescence, 24 h, PK04 Diversity Set, profiling panel (AID 1171); details: A549 viability, higher = more signal, called active from +8 up or from −8 down
# [10] = resazurin metabolic signal in HepG2 cells – cell-based, resazurin fluorescence, 24 h, PK04 Diversity Set, profiling panel (AID 1172); details: HepG2 viability, higher = more signal
# [11] = budding yeast growth changes without added modifier – OD600, strain BY4716, 24 h, basal condition, primary screen (AID 1173); details: S. cerevisiae BY4716 growth, OD600, 24 h; higher = more signal, called active from +8 up or from −8 down
# [12] = viability profiling in MM1S myeloma cells – cell-based, resazurin fluorescence, basal, 24 h, PK04 Diversity Set, profiling panel (AID 1174); details: higher = more signal, called active from +8 up or from −8 down
# [13] = target: Dihydroorotate dehydrogenase (quinone), mitochondrial (Plasmodium falciparum (isolate 3D7)) (UniProt Q08210); test: inhibition of P. falciparum DHODH – biochemical, C-terminal His tag, absorbance 600 nm, primary screen (AID 1175); details: PfDHODH enzyme, DCIP absorbance 600 nm; higher = more signal, called active from +8 up or from −8 down;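 note: recombinant parasite enzyme with a five histidine tag at its C terminus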
# Dihydroorotate dehydrogenase (quinone), mitochondrial (Plasmodium falciparum (isolate 3D7)), sequence (Q08210 whole entry, looked up): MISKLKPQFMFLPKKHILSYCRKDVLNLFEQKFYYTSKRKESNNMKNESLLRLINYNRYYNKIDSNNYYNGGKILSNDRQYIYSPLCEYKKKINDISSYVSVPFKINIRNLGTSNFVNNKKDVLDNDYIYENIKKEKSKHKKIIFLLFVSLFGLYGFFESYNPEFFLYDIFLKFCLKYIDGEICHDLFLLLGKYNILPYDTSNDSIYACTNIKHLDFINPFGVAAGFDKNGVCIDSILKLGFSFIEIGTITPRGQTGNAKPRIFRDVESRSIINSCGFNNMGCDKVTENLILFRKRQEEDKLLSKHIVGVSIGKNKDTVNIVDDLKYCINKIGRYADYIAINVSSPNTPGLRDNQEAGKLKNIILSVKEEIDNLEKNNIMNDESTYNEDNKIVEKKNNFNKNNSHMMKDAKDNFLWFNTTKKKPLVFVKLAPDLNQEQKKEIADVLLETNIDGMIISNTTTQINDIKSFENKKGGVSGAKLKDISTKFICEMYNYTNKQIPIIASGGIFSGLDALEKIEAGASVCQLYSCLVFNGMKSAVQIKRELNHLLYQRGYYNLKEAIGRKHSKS
# [14] = growth modulation of vineyard yeast isolate – strain RM11-1a, OD600, basal, 24 h, primary screen (AID 1177);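 note: cultures grown under basal conditions with no added stressor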; details: S. cerevisiae RM11-1a growth, OD600, 24 h; higher = more signal, called active from +8 up or from −8 down
# [15] = growth of efflux-deficient E. coli DRC39 – strain DRC39, OD650, 24 h, E. coli filamentation inducers, primary screen (AID 1178);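 note: growth measured as culture turbidity by optical density at 650 nm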; details: E. coli DRC39 acrAB, higher = more signal, called active from +8 up or from −8 down
# [16] = growth of efflux-deficient E. coli DRC39 – strain DRC39, OD650, 48 h, E. coli filamentation inducers, primary screen (AID 1179);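 note: screen aims at cell division blockers that make cells filament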; details: E. coli DRC39 delta-acrAB growth, higher = more signal, called active from +8 up or from −8 down
# [17] = viability profiling in RPMI8226 myeloma cells – cell-based, resazurin fluorescence, basal, 24 h, PK04 Diversity Set, profiling panel (AID 1180); details: higher = more signal;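 note: RPMI8826 multiple myeloma cell line at 5000 cells per well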
# [18] = target: E3 ubiquitin-protein ligase XIAP (Homo sapiens) (UniProt P98170); test: small molecules binding XIAP protein – biophysical, small-molecule microarray, fluorescence 635 nm, primary screen (AID 1181); details: higher = more signal;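 note: score merges 667 nm emission and signal to noise over triplicate slides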
# E3 ubiquitin-protein ligase XIAP (Homo sapiens), sequence (P98170 whole entry, looked up, the tested form may be a part): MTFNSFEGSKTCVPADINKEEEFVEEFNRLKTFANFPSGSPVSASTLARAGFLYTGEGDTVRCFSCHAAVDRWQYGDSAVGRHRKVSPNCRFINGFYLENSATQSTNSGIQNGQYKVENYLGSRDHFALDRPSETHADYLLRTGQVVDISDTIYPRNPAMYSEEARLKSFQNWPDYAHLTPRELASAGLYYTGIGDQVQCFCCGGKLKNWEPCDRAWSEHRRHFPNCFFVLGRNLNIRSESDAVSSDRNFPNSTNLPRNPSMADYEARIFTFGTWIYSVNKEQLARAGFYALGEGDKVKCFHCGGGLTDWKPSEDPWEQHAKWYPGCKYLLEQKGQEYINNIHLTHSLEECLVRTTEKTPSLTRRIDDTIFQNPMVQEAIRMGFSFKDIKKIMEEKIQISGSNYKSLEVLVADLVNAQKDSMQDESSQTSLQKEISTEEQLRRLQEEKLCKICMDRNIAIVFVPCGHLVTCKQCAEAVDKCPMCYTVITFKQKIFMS
# [19] = test system: XIP peptide (Xip251-270) binding; test: XIP fragment 251-270 binding compounds – biochemical, small-molecule microarray, fluorescence 635/667 nm, 0.1 µg/mL protein, primary screen (AID 1182); details: fluorescent protein binding, 635 nm, higher = more signal, called active from +8 up or from −8 down
# [20] = test system: XIP peptide (Xip251-270); test: compounds binding XIP fragment 251-270 – biochemical, small-molecule microarray, fluorescence 635/667 nm, 0.5 µg/mL protein, primary screen (AID 1183); details: fluorescence 635 nm, higher = more signal
SMILES,z-score [1],z-score [2],z-score [3],z-score [4],z-score [5],z-score [6],z-score [7],z-score [8],z-score [9],z-score [10],z-score [11],z-score [12],composite z-score [13],z-score [14],z-score [15],z-score [16],z-score [17],composite z-score [18],composite z-score [19],composite z-score [20]
O=C1N(CCS(=O)(=O)c2ccccc2)Cc2ccccc2[C@@H]2OC(c3ccc(OCCCO)cc3)=N[C@]12Cc1ccccc1,2.11,0.288,-0.0623,-0.222,0.194,0.401 (inactive),-1.11,-0.693,-0.77 (inactive),0.309,1.72 (inactive),-0.739 (inactive),0.913 (inactive),4.1 (inactive),2.25 (inactive),1.05 (inactive),-0.384,-0.121,1.73 (inactive),0.927
CC(C)N1C(=O)c2ccccc2[C@@H](C(=O)NCc2ccccc2)[C@@H]1c1ccc(CO)cc1,1.05,-0.179,-0.601,0.0541,0.617,-0.0455 (inactive),0.115,-0.251,1.05 (inactive),0.595,0.25 (inactive),1.51 (inactive),0.578 (inactive),1.49 (inactive),0.541 (inactive),0.169 (inactive),1.01,-0.0095,0.482 (inactive),-0.988
COc1ccc([Si](C)(C)[C@@H]2[C@@H](CCn3cc(CCO)nn3)O[C@]3(C(=O)N(Cc4ccc(N5C(=O)c6cccc7cccc5c67)cc4)c4ccccc43)[C@H]2C)cc1,1.91,-4.48,-2.68,-4.34,1.75,2.83 (inactive),-1.04,-1.78,-2.38 (inactive),-1.3,-0.456 (inactive),-5.44 (inactive),0.0498 (inactive),0.643 (inactive),2.2 (inactive),1.02 (inactive),-4.14,0.0159,0.437 (inactive),0.739
Cc1ccc(N2C(=O)c3ccccc3[C@](C)(C(=O)NCC(F)(F)F)[C@@H]2c2ccc(CO)cc2)nc1,1.45,0.529,-0.436,-1.45,-0.106,-0.603 (inactive),0.54,1.04,0.451 (inactive),0.125,-1.08 (inactive),1.57 (inactive),0.534 (inactive),0.216 (inactive),0.24 (inactive),0.536 (inactive),1.4,0.0506,-0.0838 (inactive),-0.964
C=C(COC)C(=O)CC[C@H](OC(=O)c1cccnc1)c1cccc(OCCO)c1,1.13,-1.38,-3.32,-0.941,0.872,0.984 (inactive),-0.169,-0.615,0.633 (inactive),0.282,-0.221 (inactive),0.839 (inactive),-0.236 (inactive),1.61 (inactive),1.09 (inactive),0.757 (inactive),-0.581,0.0792,0.804 (inactive),-0.661
